The text below walks through data of PubChem BioAssay (NCATS).

Results filed as inconclusive are left out. Entries that show only a call come without a potency. Activity calls are given as the source filed them. Calls follow the shape of the dose curve; as a rule, active = well fitted cell-killing curve with a large enough effect; inconclusive = small, poorly fitted or top-dose-only effect, or effect the other way; inactive = flat fitted curve, though single readings scatter.
Potency is read from the fitted curve at half-maximal effect.

This assay is described as follows: qHTS for Inhibitors of Ubiquitin-specific Protease USP2a Using CHOP2 as the Reporter: Cytotox Assay (AID 652170). Also: nearly all actives have a fitted effect of over 70% in size. The conditions noted are these: HCT116 viability, CellTiter-Glo luminescence, 72 h; series mostly up to 46.1 µM. An outline of the steps: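 HCT116 human colon cancer cells, 600 per well in DMEM with 10% FBS, exposed to compounds for 72 hr at 37 deg C. ATP measured by CellTiter-Glo luminescence, normalized to DMSO cells and no-cell background.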
(In general: qHTS replaces the single test concentration by a dilution series.)
Turning to `CN(Cc1nccs1)S(=O)(=O)c1ccc(Nc2nc(-c3ccccc3)cs2)cc1`, the Potency entry was “inactive”.

Turning to `Cc1ccc(-c2cc(C(=O)Nc3ccc(C(F)(F)F)cc3)c3ccccc3n2)cc1C`, the Potency result was “inactive”.

Consider `O=S(=O)(Nc1nccs1)c1ccc(Nc2nc(-c3ccc(Cl)c(Cl)c3)cs2)cc1`, for which the Potency entry is “inactive”.

`Cc1ccc(S(=O)(=O)Nc2cnccc2C(=O)Nc2nc(C(=O)O)cs2)cc1`: the Potency result was “inactive”.

As to `N#Cc1cnc(N[S+](=O)([O-])c2ccc(Nc3nc(-c4ccccc4)cs3)cc2)s1`, the Potency entry is “inactive”.

Take `Cc1ccc(S(=O)(=O)Nc2cnccc2C(=O)Nc2nc(-c3ccc(F)cc3)cs2)cc1`: the Potency is 20.9 µM (active).

In the case of `CCN(CC)C(=O)C1CCC(C(=O)Nc2ccc([S+](=O)([O-])Nc3nccs3)cc2)CC1` (stereo not given), the Potency result is “inactive”.

`CCC(=O)OC1CCC(C(=O)Nc2ccc([S+](=O)([O-])Nc3nccs3)cc2)CC1` (stereo not given): the Potency entry was “inactive”.

Turning to `Cc1ccc(S(=O)(=O)Nc2cnccc2C(=O)NCCc2ccccc2)cc1`, the Potency entry is “inactive”.

As for `Nc1ccc(S(=O)(=O)Nc2cnccc2C(=O)Nc2nc(-c3ccccc3)cs2)cc1`, the Potency result was “inactive”.

On to `COc1cccc(S(=O)(=O)Nc2cnccc2C(=O)Nc2nc(-c3ccccc3)cs2)c1`, for which the Potency is 23.5 µM (active).

Turning to `Cn1cnc(S(=O)(=O)Nc2cnccc2C(=O)Nc2nc(-c3ccccc3)cs2)c1`, the Potency entry was “inactive”.

In the case of `Nc1cccc(S(=O)(=O)Nc2cnccc2C(=O)Nc2nc(-c3ccccc3)cs2)c1`, the Potency entry was “inactive”.

In the case of `Cc1ccc(S(=O)(=O)Nc2cc([N+](=O)[O-])ccc2C(=O)Nc2nc(-c3ccccc3)cs2)cc1`, the Potency was 5.26 µM (active).

In the case of `CC(C)(C)NC(=O)N1CCC(C(=O)Nc2ccc([S+](=O)([O-])Nc3nccs3)cc2)CC1`, the Potency entry was “inactive”.
